High-throughput results: PubChem BioAssay, Broad Institute
Tg IFNy HTS – T. gondii growth inhibition under IFN-gamma; actives 3.8% (n = 69,000); Toxoplasma gondii growth in IFN-gamma-treated host cells; stronger effect = lower value; activity change, negative = inhibition, % (no concentration beside the values); AID 1259416; in the data active = activity change below about -70%, passing the limit was not always enough;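 also: host cells are HeLa cells infected with Toxoplasma gondii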
An asterisk follows results filed as active; i = inactive; ! = a repeat was not active. Many of the other results were omitted from the sample, so hits are more common in it than they were.

SMILES	Tg IFNy HTS
COc1ccc(S(=O)(=O)Nc2cncc(C(=O)Nc3cc(C)cc(C)c3)c2)cc1OC	31.4
Cc1ccccc1-c1ncc(CNCc2cccnc2-n2cncn2)s1	-26.8
O=C(Nc1ccccc1Sc1c(Cl)cncc1Cl)c1cccs1	-67.6
O=S(=O)(Nc1ccc(C2=NCCO2)cc1)c1ccc(Cl)cc1	-18.0
COc1ccc(NC(=O)Nc2ccc(-c3nc(-c4cc(C)ccc4C)co3)cc2)c(OC)c1	-16.9
C[C@H](CO)N1C[C@H](C)[C@@H](CN(C)C(=O)c2ccccc2)Oc2ncc(C#Cc3ccccc3)cc2C1=O	-88.2*
Cc1ccc(-c2nc(C)c(CCNC(=O)C(=O)Nc3ccc4c(c3)OCCO4)s2)cc1	-37.5
CCOCCCNC(c1ccccc1)c1ccncc1 (centres undefined)	3.2
Cc1oc(-c2ccc(C(=O)NCCCc3ccccc3)cc2)nc1CN1CCc2ccccc21	121.8
O=C(Cn1c(=O)cc(C(=O)N2CCc3ccccc3C2)c2ccccc21)NCc1ccc2c(c1)OCO2	-8.4
COCCNc1nnc(Cn2nnc3ccccc32)s1	-8.5
O=C(Nc1ccccc1)c1cc2n(n1)CCN(C(=O)c1csnn1)C2	38.6
Cc1nc(CCC(=O)N2CCC(c3[nH]ncc3-c3cccc(F)c3)CC2)n[nH]1	-4.2
Clc1ccc(-c2cnccn2)cc1Cl	1.0
COCC1CCC2(CCN(C(=O)c3cccs3)CC2)N1CC1CC1 (centres undefined)	3.3
COc1ccc(NC(=O)Nc2ccc(-c3nc(-c4ccccc4)co3)cc2)cc1	-23.4
c1ccc(-c2cc3ncnc(N4CCSCC4)c3s2)cc1	-98.7*
Cc1ccc(S(=O)(=O)Nc2ccc3c(c2)C(=O)N([C@H](C)CO)C[C@H](C)[C@@H](CN(C)S(=O)(=O)c2cccs2)OCCCC[C@@H](C)O3)cc1	-46.6
O=C(O)c1ccc2c(c1)nc(Nc1cccc(Cl)c1)c1ccncc12	-72.6*
Cc1cccc(N2C[C@@H]3CN(c4cccnc4)C(=O)[C@@H]3C2)n1	21.4
O=C(NCCc1csc(-c2ccccc2)n1)[C@H]1CSCN1C(=O)COc1ccccc1	17.3
CCn1c(C2CCCN(C(=O)Nc3ccccc3)C2)nn(CCN(C)C)c1=O (centres undefined)	8.0
CCC(=O)OCC(=O)[C@@]1(OC(=O)CC)[C@@H](C)C[C@H]2[C@@H]3CCC4=CC(=O)C=C[C@]4(C)[C@@]3(Cl)[C@@H](O)C[C@@]21C	-74.4*!
COCCO[C@@H]1CCN(S(=O)(=O)c2cccs2)[C@H]1Cc1ccccc1	3.5
Cc1oc(-c2ccc(NC(=O)c3ccc(C(F)(F)F)cc3)cc2)nc1Cn1cccn1	-22.0
SMILES	Tg IFNy HTS
CCC(CC)C(=O)N1CCCc2c(cnn2-c2ccc(OC)cc2)C1	-97.4*
OC1(c2ccccc2)c2ccccc2-c2ccccc21	25.5
Cc1cc(C(F)(F)F)nn1Cc1ccc(C(=O)O)o1	34.7
COC(=O)CCn1cc(CN2CCCN(c3ccc(F)cc3)CC2)cn1	11.2
COc1ccc(CN(C(=O)c2cc(C(C)C)c3nncn3n2)C2CCN(C)CC2)cc1	5.6
c1csc(-c2nnc3n2C2(CCCC2)Cc2ccccc2-3)c1	-97.5*
COc1ccc(-c2nc3c(s2)CN(C(=O)Nc2cc(C)ccc2C)CC3)cc1OC	21.4
COc1ccccc1-c1cccc(-c2nc(C(=O)NCc3ccncc3)cc3c2[C@H](CCO)N([S@@](=O)C(C)(C)C)C3)c1	-1.9
CCOc1ccc(-c2noc(-c3c(O)c4cc(C)ccc4[nH]c3=O)n2)cc1	131.1
CC(C)C(=O)N1CCCC(C2C(=O)Nc3ccccc32)C1 (centres undefined)	-31.5
COc1ccc(OCCNC(=O)c2cccs2)cc1	1.7
Cc1ccc(S(=O)(=O)N2CCCC3(CCCCC3)C2)cc1	-98.3*
Cc1cc(C)n(Cc2nc(-c3ccc(NC(=O)c4ccc(Cl)cc4)cc3)oc2C)n1	1.8
Cc1ccc(CN2CC[C@@H]3C[C@@H](C(=O)N4CCCCO4)O[C@@H]3C2)o1	0.3
COc1ccc(NC(=O)CN2C(=O)CCc3cc(S(=O)(=O)N4CCCCC4)ccc32)cc1OC	7.6
C=CCn1c(SCC(=O)OCC)nc2sc3c(c2c1=O)CC(C)(C)OC3	-7.3
CCOc1ccc(C2c3[nH]c4ccccc4c3CCN2C(=O)c2cccnc2)cc1 (centres undefined)	54.8
CSc1nnc(CC2CCN(Cc3cccc4nsnc34)CC2)n1C	9.3
Cc1nc(Cn2ccnc2-c2cccc(CN3CCOCC3)c2)cs1	-1.3
COc1ccc(C)cc1NC(=O)N1CCC2(CC1)NC(=O)c1ccc(Cl)cc1N2C	93.4
O=C(/C=C\n1cnc(-c2cc(C(F)(F)F)cc(C(F)(F)F)c2)n1)N1CC(F)(F)C1	-79.6*
CCCCc1nnc(NC(=O)C2CC(=O)N(CCc3c[nH]c4ccc(OC)cc34)C2)s1 (centres undefined)	68.2
Cc1ccc(NC(=O)CN2C(=O)CCc3cc(Br)ccc32)cc1C	138.3
COc1ccc2c(c1)NC1(CCN(S(=O)(=O)c3ccc(C4CCCCC4)cc3)CC1)c1cccn1-2	-65.7
CC(C)(C(=O)N1CCC(Nc2nc3c(c(=O)[nH]2)CCCC3)CC1)c1ccc(Cl)cc1	-101.4*
SMILES	Tg IFNy HTS
O=C1c2ccccc2-c2n[nH]c3cccc1c23	-90.9*!
COCC(=O)N1CCc2c([nH]c3ccccc23)C1c1ccc(C)cc1 (centres undefined)	272.2
CC1CCN(S(=O)(=O)c2ccc3c(c2)CCC(=O)N3CC(=O)Nc2ccc3c(c2)OCCO3)CC1	-88.0*
Fc1ccc([C@@H]2CCNC[C@H]2COc2ccc3c(c2)OCO3)cc1	-34.9
Cc1cc2c(cc1-c1nccn1CCc1nc(-c3cccnc3)no1)OCO2	-21.8
COc1cccc(-c2ccc3c(c2)O[C@H](CN(C)Cc2cccnc2)[C@@H](C)CN([C@H](C)CO)S3(=O)=O)c1	-97.2*
CC(=O)N1CC[C@@H]2[C@H]1c1cc(-c3ccccc3)ccc1N[C@@H]2CO	40.5
COc1cc2nccc(Oc3ccc(NC(=O)Nc4cc(C)on4)c(Cl)c3)c2cc1OC	-81.3*
COc1cc(C(=O)NCCCn2ccnc2C)nc(OC)n1	-11.3
COc1cc(/C=C/C(=O)N2CCN(CC(=O)N3CCCC3)CC2)cc(OC)c1OC	13.2
COc1cccc(S(=O)(=O)N2CCCCN3[C@H](C2)[C@@H](c2ccc(C#CCC(C)C)cc2)[C@@H]3CO)c1	-33.4
FC(F)(F)c1ccc2c(c1)Nc1ccccc1S2	90.3
CC(=O)Nc1ccc(S(=O)(=O)N2CCC(O)(c3ccccn3)CC2)cc1	3.2
CN=C(NC#N)Nc1ccc(C2=NNC(=O)CC2C)cc1 (centres undefined)	14.0
COc1ccc(CN2C[C@@H]3CCN(C(=O)c4ccn[nH]4)CC[C@H]3S2(=O)=O)cc1	-1.8
COC(=O)c1c(NCCc2ccccc2)c2cc(F)ccc2[nH]c1=O	6.5
Cc1cccc(C)c1NC(=O)CN1CCC(Nc2nc3c(c(=O)[nH]2)CCCC3)CC1	-12.8
COc1cc(NC(=S)NC(=O)c2cccs2)ccc1NC(=O)C(C)C	51.2
O=C(NCCS(=O)(=O)c1ccc(F)cc1)C1OCCc2ccccc21 (centres undefined)	9.8
Cc1ccc(C2(O)CCN(S(=O)(=O)c3cn(C)cn3)CC2)nc1	2.1
CC(C)c1cc(N2CCCC(CO)(CCCc3ccccc3)C2)ncn1 (centres undefined)	-60.4
Cc1noc(C)c1CNC(=O)C(O)c1ccc(C(F)(F)F)cc1 (centres undefined)	68.7
CCN1CC(C(=O)O)CN2CCN(Cc3csc(C)n3)CC2C1 (centres undefined)	61.1
O=C(c1ccn[nH]1)N1CC[C@H]2CN(Cc3ccc(Cl)cc3)S(=O)(=O)[C@@H]2CC1	-73.2*
